# High-throughput results as filed in PubChem.
# Rows were chosen to be rich in hits. Some 2.1% of all compounds tested hit in one or more screens of this group.
# PLCg1 inh – PLC-gamma1 enzyme inhibitors, primary screen, biochemical, fluorescence, purified enzyme; 1-phosphatidylinositol 4,5-bisphosphate phosphodiesterase gamma-1 (Homo sapiens), P19174; fluorogenic substrate; inhibition, % at 12.2 µM; 370,000 tested, 0.84% active; AID 720700, 2013; in the data active = inhibition above about 9.5%
# Rce1 inh – yeast Rce1p protease inhibitors, primary screen, biochemical, fluorescence, cell-free homogeneous; yeast membranes, quenched prenylated peptide cleavage fluorescence; calls only; 290,000 tested, 0.27% active;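 active = fall in fluorescence gain of 50% or more versus controls, with final raw signal at or below 3038400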;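 note: plate controls were neutral control wells for no effect and wells lacking membranes for full effect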
# ADAM10 inh – human ADAM10 inhibitors, primary screen, biochemical, QFRET, HTS | Disintegrin and metalloproteinase domain-containing protein 10 (Homo sapiens), O14672 | AID 720582, 2013 | 370,000 tested, 0.62% active | recombinant ADAM10, EDANS/DABCYL FRET peptide cleavage, 3 h | inhibition, % at 7 µM;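 active = inhibition above a per-campaign cutoff equal to the mean of compounds falling between control-based bounds plus 3 SD, cut at about 20% in these data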;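 note: 0% = DMSO wells while the 100% control is not disclosed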
# Target sequence (O14672 214-748 limits assumed): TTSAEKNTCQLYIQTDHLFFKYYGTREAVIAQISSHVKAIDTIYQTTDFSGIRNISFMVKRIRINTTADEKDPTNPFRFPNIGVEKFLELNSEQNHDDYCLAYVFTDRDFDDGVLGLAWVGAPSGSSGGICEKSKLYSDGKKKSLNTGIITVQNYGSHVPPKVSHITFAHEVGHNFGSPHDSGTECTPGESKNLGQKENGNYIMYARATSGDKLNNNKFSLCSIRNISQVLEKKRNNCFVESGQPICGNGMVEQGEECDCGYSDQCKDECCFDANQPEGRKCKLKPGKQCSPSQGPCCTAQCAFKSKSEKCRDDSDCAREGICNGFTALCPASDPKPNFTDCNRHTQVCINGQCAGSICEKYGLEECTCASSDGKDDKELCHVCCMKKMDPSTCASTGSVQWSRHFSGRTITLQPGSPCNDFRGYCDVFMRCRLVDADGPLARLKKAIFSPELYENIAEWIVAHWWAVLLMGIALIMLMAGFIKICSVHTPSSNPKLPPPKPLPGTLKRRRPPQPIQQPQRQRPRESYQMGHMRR
# PLCb3 inh – human PLC-beta3 inhibitors, primary screen, biochemical, fluorescence; 370,000 tested, 0.18% active; Purified PLC-beta3, fluorogenic substrate; inhibition, % at 12.2 µM; AID 720704, 2013;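 note: 0% = median of compound wells on plate and 100% = full blocker control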
# ADAM17 inh – ADAM17 inhibitors, primary screen, biochemical, QFRET | Disintegrin and metalloproteinase domain-containing protein 17 (Homo sapiens), P78536 | recombinant ADAM17, EDANS/DABCYL FRET peptide cleavage | inhibition, % at 6.95 µM | 370,000 tested, 0.83% active | AID 720648, 2013;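 active = inhibition above the mean of compounds lying between control limits plus 3 SD, set per campaign, cut at about 8.5% in these data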;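 note: 0% = DMSO-only wells as the low control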
# PLCgamma1 ctr – PLC-gamma1 enzyme inhibitors, counter-screen for PLC-beta3 inhibitor project, biochemical, fluorescence | purified PLC-gamma1, fluorogenic substrate | AID 743258, 2014 | shares compounds with PLCg1 inh | inhibition, % at 12.3 µM | 3,300 tested, 3.1% active; in the data active = inhibition above about 9.5%
# PLCb3 confirm – PLC-beta3 inhibitor confirmation, biochemical, fluorescence, purified enzyme. shares compounds with PLCg1 inh. inhibition, % at 12.3 µM. fluorogenic substrate fluorescence. AID 743261, 2014. 3,300 tested, 1% active
# * marks the source's active call; other numbers are inactive results; i = inactive; . = no result given. Cut-off read from the data, not from the text of the source, unless noted: active = inhibition above about 11%; inactive = the rest.
SMILES,PLCg1 inh,Rce1 inh,ADAM10 inh,PLCb3 inh,ADAM17 inh,PLCgamma1 ctr,PLCb3 confirm
O=C(NCc1ccc(F)cc1)c1cc2c(s1)CCCC2,16*,i,12,15*,1,5,11*
COCCNC(=O)C1CC(=O)N(c2ccc(F)c(Cl)c2)C1 (stereo unspecified),-1,i,-16,0,-3,.,.
CC(C)NC(=O)c1cc2cc([N+](=O)[O-])ccc2s1,14*,i,10,12*,8,-3,4
CN(CCc1ccccc1)c1cc2c(c3c1ccn3C)C1CCC2O1 (stereo unspecified),-26,.,-10,-32,-5,.,.
Cc1cc(OCc2nc(N)nc(N)c2-c2ccc(Cl)c(Cl)c2)ccc1[N+](=O)[O-],13*,.,16,0,4,-2,-3
CC(=NOC(=O)c1ccc(Cl)cc1)c1nccs1,16*,.,3,7,5,-8,-5
COc1ccc(C)cc1NC(=O)CN1C(=O)COc2ccc(S(=O)(=O)N3CCCCCC3)cc21,1,i,5,-1,1,.,.
CCOc1ccc(NC(=O)c2cccc(NC(=O)c3ccccc3)c2)cc1,11*,i,4,-5,5,-5,-1
Cc1ccc(O)c(-c2cc(C(=O)Nc3cccnc3)[nH]n2)c1,11*,i,2,-30,3,1,3
CC1Cc2ccccc2N1S(=O)(=O)c1ccc2c(c1)n(C)c(=O)c(=O)n2C (stereo unspecified),9.6*,i,10,4,2,-1,2
COc1ccccc1CN(C)CC(=O)Nc1cccc(S(=O)(=O)N2CCCCC2)c1,-1,.,4,2,1,.,.
Cc1cc(N)n(-c2ccc([N+](=O)[O-])cc2)n1,12*,i,10,1,5,8,5
COC(=O)C1=C(C)N(C)C(=NCc2ccc3c(c2)OCO3)NC1c1ccc(F)cc1 (stereo unspecified),3,.,-2,1,-4,.,.
COc1ccc(/C=C2\CCC(C3CCCC3)C2=O)cc1 (stereo unspecified),10.0*,i,-12,-5,-2,2,4
CC1(C)CC(=O)N(CC(=O)N2CCN(c3cccc(C(F)(F)F)c3)CC2)c2ccccc2S1(=O)=O,4,.,-10,-1,-3,.,.
CCOC(=O)CSc1nnc(Cn2c(=O)sc3ccccc32)n1-c1ccccc1C,8,i,4,11*,4,9.5*,-1
COc1cccc(CNc2nc(NCC3CC3)nc3ccsc23)c1OC,10.0*,.,-26,6,0,-5,-2
CCN(CC)C(=O)C1=C(C)N(CCCN2CCCC2=O)C(=O)C(CC(=O)NCCCCc2ccccc2)C1 (stereo unspecified),9.8*,.,2,9,6,-9,-4
COc1cc(C(=O)NC2CC(C)CC(C)(C)C2)cc(OC)c1OC (stereo unspecified),5,.,-17,12*,7,-1,-2
CC(=O)N1c2ccc(S(=O)(=O)N3c4ccccc4CC3C)cc2CC1C (stereo unspecified),2,i,14,-7,0,.,.
COc1ccc(CN2CCN(C)CC2)cc1OCc1ccccc1,11*,i,-6,4,2,-3,-2
CCOc1ccc(C(=O)Nc2ccc3[nH]ncc3c2)cc1,12*,i,-8,6,-8,-9,-1
Cc1cc(C)cc(NC(=O)Cc2ccc(S(=O)(=O)N3CCCC3)s2)c1,-2,.,-3,1,2,.,.
ONC(=Nc1ccc(Cl)cc1)c1ccccc1,-2,i,1,12*,0,-6,12*
COC(=O)[C@H](CC(C)C)N1Cc2nnn(Cc3ccccc3)c2-c2ccccc2S1(=O)=O,0,.,8,0,5,.,.
SMILES,PLCg1 inh,Rce1 inh,ADAM10 inh,PLCb3 inh,ADAM17 inh,PLCgamma1 ctr,PLCb3 confirm
O=C(N/N=C/c1ccc(OC(=O)c2cccs2)cc1)c1ccc(F)cc1,10*,i,6,11*,3,-1,5
Cc1cccc(NC(=O)CSCC(=O)Nc2ccccc2C(=O)NC2CC2)c1,1,i,-12,0,2,.,.
Cc1csc2c(NCCCN3CCOCC3)ncnc12,13*,i,14,-2,-1,-5,1
COc1ccccc1N1CC(C(=O)Nc2ccc(N3CCOCC3)cc2)CC1=O (stereo unspecified),11*,.,3,2,7,-6,-3
O=C1c2cccnc2C(=O)N1c1ccccc1-c1ccccc1,12*,.,-1,-2,-2,-4,-4
O=C1OCc2cc(NS(=O)(=O)c3cccs3)ccc21,10*,i,-2,-1,6,-2,-6
COC(=O)C1CN(Cc2ccc(OC)cc2)CCS(=O)(=O)N1Cc1cn(CCOC(C)=O)nn1 (stereo unspecified),2,.,-3,2,-1,.,.
CCn1nc([N+](=O)[O-])c(C(C#N)c2nc3ccccc3n2C)c(Cl)c1=O (stereo unspecified),-6,i,-10,-7,1,.,.
C=CC[C@H]1c2ccccc2[C@H]2N3N=Cc4ccccc4[C@H]3[C@H](CCCC)C(=O)N2N1C(=O)NCc1ccccc1,0,.,-5,3,-1,.,.
CCCCOc1cccc(C(=O)Nc2ccc(NC(=O)c3cccs3)cc2)c1,9.6*,i,2,6,1,-119,-118
CCCC(O)(c1ccc(Cl)cc1)C(CN1CCOCC1)c1ccccc1 (stereo unspecified),11*,i,1,3,4,5,2
CCCCOCCCNC(=O)C[C@@H]1C(=O)N(Cc2ccc(OC)cc2)/C2=C/CCCCC[C@@]21C(=O)OCC,2,.,5,3,2,.,.
O=S(=O)(Nc1ccc(-c2ccc3nncn3n2)cc1)c1cccc(F)c1,-41,i,-9,-42,-2,.,.
CCOC(=O)C1(Cc2cccc(Cl)c2)CCCN(C(=O)c2cc(C)n(C)n2)C1 (stereo unspecified),10*,i,6,-3,3,-2,1
COc1ccc2sc(N(CCCN(C)C)C(=O)c3ccc(S(=O)(=O)N4CCCC4)cc3)nc2c1,12*,i,2,7,5,-4,-2
O=[N+]([O-])c1ccccc1Nc1ccccc1[N+](=O)[O-],10*,.,2,4,-4,2,2
O=C(Oc1ccc(/C=N/NC(=O)c2ccco2)cc1)c1ccccc1,10*,.,7,3,-1,2,8
C=CCNc1nc(Cl)nc(Nc2ccccc2)n1,11*,i,8,-3,4,3,5
